# Bioassay records (PubChem BioAssay)
# This is one part of a sample in which hits are shown more often than they occur.
# CBX7 AlphaScr = CBX7 inhibition, primary AlphaScreen. O95931. AlphaScreen His6-CBX7 / biotin-H3K27me3 peptide binding; stronger effect = lower value. normalised signal (fraction of DMSO) (test concentration not listed). 1.1% of 66,000 active. AID 1224903; in the data active = normalised signal below about 0.5
# Target sequence (O95931 whole entry, looked up): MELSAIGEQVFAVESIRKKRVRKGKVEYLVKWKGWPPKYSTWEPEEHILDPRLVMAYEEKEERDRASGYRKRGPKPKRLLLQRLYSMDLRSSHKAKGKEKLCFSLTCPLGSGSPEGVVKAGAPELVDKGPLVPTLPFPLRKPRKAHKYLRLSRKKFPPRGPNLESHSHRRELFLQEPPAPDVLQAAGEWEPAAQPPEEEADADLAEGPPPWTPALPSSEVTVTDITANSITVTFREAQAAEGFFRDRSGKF
# * = called active by the depositor.
SMILES,CBX7 AlphaScr
CNc1ccc(C)cc1C(=O)c1cccc(Br)c1,0.42*
COc1ccc(-n2c(/C=C/c3ccccc3)nc3ccccc3c2=O)cc1Cl,0.95
COc1ccc2[nH]c(C)c(CCNCc3ccc(F)cc3F)c2c1,0.51
COc1ccc(/C=C/c2nc3ccccc3c(=O)n2-c2ccc(F)c(Cl)c2)cc1,1.1
Cc1ccc(NC(=O)CN2C(=O)C(C)N=C(c3ccccc3F)c3cc(Cl)ccc32)cc1C (centres undefined),0.97
COc1ccc2[nH]c(C)c(CCNCc3cccc4ccccc34)c2c1,0.59
CCCCCC(C)C(C)c1cc(OC)c2c(c1)OC(C)(C)C1=C2CN(CC(N)=O)CC1 (centres undefined),0.38*
C#CCN1CCC2=C(C1)c1c(O)cc(C(C)C(C)CCCCC)cc1OC2(C)C (centres undefined),0.65
Cc1ccc(F)cc1-n1c(/C=C\c2ccc(F)cc2)nc2ccccc2c1=O,1
COc1ccc2[nH]c(C)c(CCNCc3ccc(C#N)cc3)c2c1,0.26*
COc1ccc(CCNCc2cc(OC)c3c(c2)OCO3)cc1,0.97
CCOC(=O)C1(c2ccccc2)CCN(CC(=O)Nc2cc(Cl)ccc2OC)CC1,1
COc1ccc(-n2c(/C=C/c3cccc(O)c3)nc3ccccc3c2=O)cc1Cl,0.99
O=C(CN1C(=O)CN=C(c2ccccc2)c2ccccc21)NCc1cccc(Cl)c1,1
COc1ccc(-n2nnnc2C2(NCCc3c(C)[nH]c4ccccc34)CCCCC2)cc1,0.55
CCOC(=O)C1(c2ccccc2)CCN(Cc2cccc(C(N)=O)c2)CC1,0.87
COc1ccc(C2SCC(=O)Nc3c2c(C)nn3-c2ccccc2)cc1 (centres undefined),1
O=C(c1ccccc1)c1cc(Br)ccc1NC(=O)c1c(F)cccc1F,1.1
COc1ccc2[nH]c(C)c(CCNCc3nc[nH]c3C)c2c1,0.0075*
CN(C)c1ccc(C2SCC(=O)Nc3c2c(-c2ccccc2)nn3-c2ccccc2)cc1 (centres undefined),0.42*
O=C1CSC(c2ccc(Cl)cc2)c2c(-c3ccccc3)nn(-c3ccccc3)c2N1 (centres undefined),0.92
COc1cc2c(cc1OC)C(C(=O)N1CCN(c3cccc(Cl)c3)CC1)C1CCCCN1C2=O (centres undefined),0.95
COc1ccc(-n2nnnc2C2(NCCc3c(C)[nH]c4c(Cl)ccc(Cl)c34)CCCCC2)cc1,0.74
COc1ccc(CCNCc2cccnc2)cc1OC,0.91
Nc1nonc1Cc1nc(-c2nonc2N)n[nH]1,0.96
